Screening data as filed in PubChem BioAssay.
GIRK2 act = activators of NPY4-receptor-primed GIRK2 channels, summary, cell-based, HEK293, thallium flux; HEK293 GIRK2/NPY4 cells, thallium flux fluorescence; activation (% efficacy), % for hits at 37.5 µM; 34,000 tested, under 10 active;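 active = primary screen hit, no activity in plain HEK293 cells, and in GIRK2-only cells above 5% efficacy rising with concentration; inactive = the rest, including fluorescent compounds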;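 also: efficacy is normalized control-subtracted fluorescence 15 s after thallium addition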
Target sequence (P48051 whole entry, looked up): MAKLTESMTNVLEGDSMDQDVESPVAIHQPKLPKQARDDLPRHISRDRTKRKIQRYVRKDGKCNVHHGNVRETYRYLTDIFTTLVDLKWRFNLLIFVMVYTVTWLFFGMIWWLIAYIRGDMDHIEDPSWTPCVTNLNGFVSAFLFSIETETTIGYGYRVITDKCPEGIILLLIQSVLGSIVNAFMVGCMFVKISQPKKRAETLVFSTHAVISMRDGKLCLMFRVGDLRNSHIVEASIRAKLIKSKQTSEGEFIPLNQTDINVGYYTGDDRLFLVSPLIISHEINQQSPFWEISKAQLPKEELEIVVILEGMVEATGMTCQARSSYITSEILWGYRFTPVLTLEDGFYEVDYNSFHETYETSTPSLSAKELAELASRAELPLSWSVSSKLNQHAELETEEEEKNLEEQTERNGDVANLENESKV
AMPAR-TARP mod = modulators of GluA2-stargazin AMPA receptor complexes, primary screen, cell-based, membrane potential dye | calls only at 30 µM | Voltage-dependent calcium channel gamma-2 subunit (Mus musculus) + Glutamate receptor 2 … | actives 3.5% (n = 40,000) | HEK293 GluA2+stargazin, membrane potential dye (FDSS), glutamate EC50; hits were called plate by plate, in both directions;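 active = any of four per-well response measures lying three or more SD from its plate-wide compound average, in either direction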
* hit, by the source's call. This excerpt belongs to a sample that is enriched for hits.

Screening COCCn1c(N)c(S(=O)(=O)c2ccc(Cl)cc2)c2nc3ccccc3nc21 returned GIRK2 act inactive and AMPAR-TARP mod inactive.
`COc1ccc(-c2ccc(=O)n(CCCC(=O)N3CCc4ccccc43)n2)cc1OC` gave GIRK2 act inactive and AMPAR-TARP mod inactive.
Screening O=C(Nc1ccc(F)c(C(F)(F)F)c1)C1CN(C(=O)c2cccs2)C1 returned GIRK2 act inactive and AMPAR-TARP mod inactive.
COC(=O)N1CCC(CNC(=O)C(=O)Nc2cccc(Cl)c2C)CC1 was read as GIRK2 act inactive and AMPAR-TARP mod inactive.
For COc1ccc(COc2ccc3c(=O)c(-c4ccc(OC)c(OC)c4)c(C)oc3c2)cc1 the results were AMPAR-TARP mod inactive.
Screening O=C(NCC(c1cccc2ccccc12)N1CCOCC1)c1ccc(Br)o1 (stereo not given) returned GIRK2 act inactive and AMPAR-TARP mod active.
For Cc1cccc(Cn2c(C3CC(=O)N(Cc4ccccc4)C3)nc3ccccc32)c1 (stereo not given) the results were AMPAR-TARP mod active.
`CCCCN(C)C(=O)Cn1c(Cc2ccc(OC)cc2)nc2ccccc21` gave GIRK2 act inactive and AMPAR-TARP mod inactive.
O=S(=O)(NCC(O)(c1cccs1)C1CC1)c1ccccc1F (stereo not given) was read as GIRK2 act inactive and AMPAR-TARP mod inactive.
`O=C(NCc1cccc2ccccc12)NCC1CCN(C(=O)COc2ccccc2)CC1` gave GIRK2 act inactive and AMPAR-TARP mod active.
`O=C1c2ccccc2C(O)(Cc2ccccc2)N1C(c1ccccc1)c1ccccc1` (stereo not given) gave AMPAR-TARP mod active.
Cc1cccc(NC2SC(=O)N(Cc3ccccc3)C2=O)c1 (stereo not given) was read as GIRK2 act inactive and AMPAR-TARP mod active.
For CCOC(=O)c1c(SCC(=O)NCCc2ccccc2)nc(=O)[nH]c1C the results were GIRK2 act inactive and AMPAR-TARP mod inactive.
O=S(=O)(NCC#CCN1CCc2ccccc2C1)c1cccc(Cl)c1 was read as GIRK2 act inactive and AMPAR-TARP mod inactive.
Screening COc1cccc2cc(C(=O)CS(=O)(=O)c3ccccc3)c(=O)oc12 returned AMPAR-TARP mod active.
`COc1ccc(Nc2cc(C)nc(NCCNC(=O)c3cnccn3)n2)cc1` gave GIRK2 act inactive and AMPAR-TARP mod active.
Cc1cc(N(C)C)nc(NCCNC(=O)c2cnccn2)n1 was read as GIRK2 act inactive and AMPAR-TARP mod active.
For COc1ccc2sc(N(CCN3CCOCC3)C(=O)CSc3ccc(C)cc3)nc2c1 the results were GIRK2 act inactive and AMPAR-TARP mod inactive.
Screening O=C(COc1ccc(C(=O)c2ccccc2)cc1)NCCn1nc(-c2ccc(Cl)cc2)ccc1=O returned GIRK2 act inactive and AMPAR-TARP mod active.
`Cc1cc(NC(=O)/C=C/c2ccccc2)on1` gave GIRK2 act inactive.
COc1cn(CC(=O)N2CCCc3ccccc32)c(CSc2nc(C)cs2)cc1=O was read as GIRK2 act inactive and AMPAR-TARP mod inactive.
`O=S(=O)(c1ccccc1)N1CCN(c2ccc(Nc3ccncc3)nn2)CC1` gave GIRK2 act inactive and AMPAR-TARP mod inactive.
For Cc1ccsc1C(O)CNC(=O)C1(c2ccccc2)CCOCC1 (stereo not given) the results were GIRK2 act inactive and AMPAR-TARP mod inactive.
`COC(=O)c1c(NC(=O)c2ccn(C)n2)sc2c1CCN(Cc1ccccc1)C2` gave GIRK2 act inactive and AMPAR-TARP mod active.
CCC(CC)C(=O)Nc1cc(C)nn1-c1nc2c(cnn2-c2cccc(C)c2)c(=O)[nH]1 was read as GIRK2 act inactive and AMPAR-TARP mod active.
For O=C(Nc1c2c(nn1-c1ccc(Cl)cc1)CSC2)C(=O)N1CCCC1 the results were GIRK2 act inactive and AMPAR-TARP mod inactive.
`CCCCSc1ccnc2c1c(=O)n(C)c(=O)n2C` gave AMPAR-TARP mod active.
Screening CC1CCN(c2ccc(N3CCN(C(=O)c4cccs4)CC3)nn2)CC1 returned GIRK2 act inactive and AMPAR-TARP mod inactive.
For O=S(=O)(NCCCN1CCOCC1)c1cccc2cnccc12 the results were GIRK2 act inactive and AMPAR-TARP mod inactive.
For Cc1cc2ccccc2n1CCNC(=O)C1CC1 the results were GIRK2 act inactive and AMPAR-TARP mod inactive.
For CS(=O)(=O)N1CCCC(C(=O)NCc2ccccc2)C1 (stereo not given) the results were GIRK2 act inactive and AMPAR-TARP mod inactive.
Screening O=C(NCCN1CCOCC1)c1ccc(Cl)c(S(=O)(=O)N2CCCCC2)c1 returned AMPAR-TARP mod inactive.
`O=C(NCC1CCCCC1)C1CC(=O)N(CCN2CCN(S(=O)(=O)c3ccccc3)CC2)C1` (stereo not given) gave AMPAR-TARP mod inactive.
`CC(C)(C)c1ccc(OC(=O)N2CCOCC2)cc1` gave AMPAR-TARP mod inactive.
Screening COc1ccc(-c2ccc(C)c(NC(=O)c3cccc(OC)c3OC)c2)nn1 returned GIRK2 act inactive and AMPAR-TARP mod inactive.
`O=C(Nc1ccc2c(c1)CN(C(=O)c1ccccc1)CC2)NC1CCCCC1` gave GIRK2 act inactive and AMPAR-TARP mod inactive.
COc1ccc2nc(-c3ccc(F)c(NC(=O)c4c(F)cccc4Cl)c3)cn2n1 was read as GIRK2 act inactive.
`CCS(=O)(=O)N1CCCc2cc(NC(=O)Nc3cc(Cl)ccc3OC)ccc21` gave GIRK2 act inactive and AMPAR-TARP mod active.
CCOc1ccc2ccccc2c1C(=O)NCC(c1cccs1)N(C)C (stereo not given) was read as GIRK2 act inactive and AMPAR-TARP mod active.
Screening COc1ccccc1CNc1nc2ccccc2nc1NS(=O)(=O)c1ccccc1 returned AMPAR-TARP mod active.
Screening O=C(Nc1ccc2c(c1)CN(C(=O)c1cccs1)CC2)c1ccc2nsnc2c1 returned GIRK2 act inactive and AMPAR-TARP mod inactive.
Screening CC(NC(=O)c1ccc(S(=O)(=O)N2CCOCC2)o1)c1ccccc1 (stereo not given) returned GIRK2 act inactive and AMPAR-TARP mod inactive.
For Cc1cc(C)c2c(n1)nn1c(NC(C)c3ccccc3)cc(C)nc21 (stereo not given) the results were GIRK2 act inactive and AMPAR-TARP mod inactive.
For CC(C(=O)Nc1ccc(F)c(F)c1F)N1C(=O)c2ccccc2S1(=O)=O (stereo not given) the results were AMPAR-TARP mod inactive.
`COc1cccc2sc(NC(=O)c3ccc(S(=O)(=O)C(C)C)cc3)nc12` gave GIRK2 act inactive and AMPAR-TARP mod active.
For CCC(=O)Nc1sc2c(c1-c1nc3ccccc3s1)CCN(C(C)C)C2 the results were AMPAR-TARP mod inactive.
COc1cn(CC(=O)NCc2ccco2)c(CSc2nncn2C)cc1=O was read as GIRK2 act inactive and AMPAR-TARP mod inactive.
For Cc1cc(NC(=O)c2cccc(SC(C)C)c2)no1 the results were AMPAR-TARP mod inactive.
`COc1cc(NS(=O)(=O)c2ccc3c(c2)CCCC3)ccc1N1CCCCC1=O` gave GIRK2 act inactive and AMPAR-TARP mod active.
